# Screening data from PubChem BioAssay.
# DT40 TDP1 CPT – DT40-hTDP1 cell growth loss with CPT; chicken DT40 Tdp1-/-;hTDP1 cells + 20 nM CPT, ATP luminescence, 48 h; Potency, µM (series often up to 46.2 µM), for inactives: at the top dose activity change, negative = growth inhibition, actives largely listed as inhibitors; actives 12% (n = 420,000); AID 686979; further: potency means the concentration at half of the fitted maximal effect; nearly all actives have a fitted effect of over 55% in size
#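 Chicken DT40 Tdp1-/- cells stably complemented with human TDP1 were seeded at 400 cells/well in medium containing 20 nM camptothecin, exposed to pin-transferred compounds, and grown at 37 °C for at least 48 hr. Viability was read as ATP luminescence.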
# IL1B secr inh – inhibitors of inflammasome signaling (IL-1 beta secretion); THP-1 LPS/ATP IL-1B secretion, AlphaLISA, 16 h; stronger effect = lower value; activity change, % at 57.5 µM; actives 4.7% (n = 360,000); in the data active means activity change below about -50%; inconclusive means mostly about -30% to -49%
#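 Secreted IL-1B measured by AlphaLISA bead assay after 16 h compound exposure of THP-1 cells; compounds (final up to 57.5 uM) added 1 h before LPS (250 ng/mL) and ATP (1.25 mM) stimulation; lower signal means less secretion.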
# TDP1 cell noCPT – qHTS for Inhibitors of human tyrosyl-DNA phosphodiesterase 1 (TDP1): qHTS in cells in absence of CPT; AID 686978, 2013; Potency, µM (series often up to 46.2 µM), for the others: top-dose activity change, negative = growth inhibition, most hits filed as inhibitors; actives 15% (n = 420,000); DT40 Tdp1-/- hTDP1 cells, no CPT, ATP luminescence, 48 h; further: potency means the concentration at half of the fitted maximal effect; nearly all actives have a fitted effect of over 55% in size
#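 DT40 Tdp1-/-;hTDP1 cells, no CPT (DMSO vehicle only), 400 cells/well; compounds pin-transferred; ≥48 hr, 37 °C; CellTiter-Glo 30 min RT dark, luminescence read.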
# RORg inh – blocks mouse ROR gamma transcriptional activity | P51450 | Drosophila S2 Gal4-RORgamma UAS-luciferase reporter, 20 h | Potency, µM (series often up to 53.6 µM), for inactives: top-dose activity change, negative = inhibition, hits mostly inhibitors | actives 5.4% (n = 310,000); further: potency means the concentration at half of the fitted maximal effect; nearly all actives have a fitted effect of over 60% in size
# Target sequence (P51450 whole entry, looked up, the tested form may be a part): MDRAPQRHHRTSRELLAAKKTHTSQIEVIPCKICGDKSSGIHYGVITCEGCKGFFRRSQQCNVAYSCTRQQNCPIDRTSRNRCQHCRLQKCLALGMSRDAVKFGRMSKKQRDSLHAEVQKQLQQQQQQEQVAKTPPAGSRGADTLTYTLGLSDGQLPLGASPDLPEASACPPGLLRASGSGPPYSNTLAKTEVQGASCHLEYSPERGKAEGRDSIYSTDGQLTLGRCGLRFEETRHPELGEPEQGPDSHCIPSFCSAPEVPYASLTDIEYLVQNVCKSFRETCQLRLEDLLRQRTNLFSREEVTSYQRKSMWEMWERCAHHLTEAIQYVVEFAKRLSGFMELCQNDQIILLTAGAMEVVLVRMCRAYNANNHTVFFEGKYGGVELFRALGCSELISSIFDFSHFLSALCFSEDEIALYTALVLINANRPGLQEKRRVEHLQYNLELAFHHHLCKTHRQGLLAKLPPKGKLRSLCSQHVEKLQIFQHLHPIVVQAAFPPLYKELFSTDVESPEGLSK
#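 Drosophila S2 cells stably expressing Gal4-DBD/mouse RORγ fusion under metallothionein promoter plus UAS-luciferase; compound 1 h, then 700 uM CuSO4 induction for 20 h at ambient temperature; inhibition read as reduced luminescence.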
# LDHA inh – blocks human lactate dehydrogenase A; activity change, % (values are at about 110 or 230 µM); purified LDHA, NADH/diaphorase-resazurin fluorescence; stronger effect = lower value; P00338; actives 0.15% (n = 480,000); in the data active means activity change below about -30%; inconclusive means mostly about -25% to -30%;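 further: plate controls were DMSO wells for no effect and wells without enzyme for full effect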
#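 LDH5 2 nM; NADH 0.06 mM, pyruvate 0.2 mM; 200 mM Tris pH 7.4, EDTA, Tween-20; 5 min RT. Detection: diaphorase 0.133 mg/mL + resazurin 37 µM, fluorescence ex540/em590 at 0 and 20 min; normalized to enzyme-free and DMSO wells.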
# Gal4-VP16 FLuc – counter-screen for ROR gamma inhibitors: Gal4-VP16 reporter; Drosophila S2 Gal4-VP16 UAS-luciferase, luminescence, 20 h; Potency, µM (highest dose often 53.6 µM), for inactives: at the top dose activity, negative = inhibition, hits mostly inhibitors; actives 3.5% (n = 310,000);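 further: Gal4-VP16 expression switched on by copper sulfate through the metallothionein promoter; potency means the concentration at half of the fitted maximal effect; nearly all actives have a fitted effect of over 50% in size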
# * = called active by the depositor; ? = inconclusive; / = no result given; [ ] = dose if it differs, or a comment. An excerpt weighted towards active compounds, which were near 18% of everything screened. Unless noted, the call rests on the fitted dose curve; in most records, active means well fitted curve in the direction sought with a large enough effect; inconclusive means small, poorly fitted or top-dose-only effect, or another doubt; inactive means no such curve, though single readings can be large; an effect the other way counts as inactive or inconclusive. Unless noted, on the % scale 0 is the no-effect control and ±100 the full control effect.
SMILES,DT40 TDP1 CPT,IL1B secr inh,TDP1 cell noCPT,RORg inh,LDHA inh,Gal4-VP16 FLuc
Cc1cc(NC(=O)CN2CCN(C(=O)c3ccc(C)c(F)c3)CC2)no1,/,/,/,/,-4.9,/
COc1cccc(C(=O)Nc2nnc(SCC(=O)Nc3ccc(NC(C)=O)cc3)s2)c1,2.3%,-7.1,2.5%,11.2µM*,-0.1,?
Cc1ccc(Nc2nc3ccccc3nc2NS(=O)(=O)c2ccccc2)cc1F,/,/,/,/,4.9,/
Cc1cccc(C(=O)Nc2ccc(OC(=O)c3ccc4c(c3)NC(=O)CCS4)cc2)c1,/,/,/,/,7.7,/
CCOC(=O)c1ccc(NC(=S)N(CCN2CCCCCC2)Cc2cccs2)cc1,?,-3.3,14.6µM*,12.6µM*,-5.4,?
Cc1ccc(-c2nnn(CC(=O)N(CC(=O)NC3CCCC3)c3ccccc3F)n2)o1,-1.0%,5.2,5.4%,3.1%,-10.7,13.7%
Cc1cc(C)nc(SCC(=O)NC2=NN=C(c3ccc(Br)cc3)CS2)n1,12.6µM*,-82.9*,12.6µM*,?,-6.5,-95.9%
O=C(Nc1cccc(-c2nc3ccccc3o2)c1)c1ccc(-c2ccc(Br)cc2)o1,?,/,10.3µM*,/,-5.2,/
O=C(CNc1cc(Cl)ccc1N1CCOCC1)Nc1ccccc1Cc1ccccc1,/,/,/,/,0.2,/
CCN(CC)CCCNC(=O)c1cc2c(=O)n(C)c3ccccc3c2n1C,?,-86.8*,?,-34.8%,6.0,-1.2%
CCOC(=O)C1(C)CCN1C(=O)c1cc(-c2ccc(Cl)cc2)oc1C (stereo not drawn),18.4µM*,-103.3*,5.17µM*,/,2.0,/
O=C(CSc1nc(-c2ccccc2F)nc2cc(=O)[nH]n12)N1CCc2ccccc21,/,/,/,/,11.9,/
Nc1nc(NCCCN2CCOCC2)nc(Nc2ccc(Cl)cc2)c1[N+](=O)[O-],?,/,?,-2.1%,-14.9,-4.8%
COc1ccc(OC)c(S(=O)(=O)Nc2ccc3c(c2)C(=O)OC3)c1,11.6µM*,14.4,8.2µM*,12.6%,-10.3,-3.8%
CCN(CC)CCNc1ncnc2c1sc1nc(N3CCCC3)c3c(c12)CC(C)(C)OC3,?,-75.2*,?,11.2µM*,1.5,?
O=C1[C@@H](c2ccccc2)CC[C@@H]2C=CC[C@H]3CCN1[C@@H]32,?,3.6,16.4µM*,/,-2.2,/
O=c1oc2ccccc2n1CCn1c2ccccc2c2nc3ccccc3nc21,16.4µM*,-21.0,5.8µM*,?,-2.0,?
COC(=O)c1ccccc1NC(=O)C1=C(c2ccccc2)S(=O)(=O)CCO1,/,/,/,/,-0.3,/
Cc1ccc2c(C)nc(Nc3nc(C)cc(-c4ccccc4)n3)nc2c1,/,/,/,/,-6.6,/
COc1ccc(NC(=O)c2cccc(OS(=O)(=O)N(C)C)c2)cc1,18.4µM*,-12.0,5.17µM*,-4.1%,-8.5,-12.3%
COc1ccccc1C1Nc2cccc3cccc(c23)N1,14.6µM*,-24.3,20.6µM*,?,10.9,10.7%
Cc1ccc(/C=C/C(=O)Nc2ccc(Oc3ccccc3)cc2)o1,?,-82.8*,?,32.2%,-3.3,?
CCOCCCn1c(SCC(=O)Nc2ccccc2OC)nc2c(oc3ccccc32)c1=O,?,/,25.9µM*,/,-3.9,/
COc1ccc(CC(=O)NCCc2csc(-c3cccc(F)c3)n2)cc1OC,-19.2%,/,?,/,-2.9,/
CCN1c2ccccc2-c2nc3ccccc3n2C1c1ccccn1 (stereo not drawn),?,-17.3,16.4µM*,8.91µM*,-1.3,-11.0%
SMILES,DT40 TDP1 CPT,IL1B secr inh,TDP1 cell noCPT,RORg inh,LDHA inh,Gal4-VP16 FLuc
Cc1ccc(C(=O)Nc2ccc3c(c2)OCCO3)c(Cl)c1,-7.7%,?,-29.9%,7.94µM*,-9.4,5.01µM*
Cc1c(C(=O)NCc2ccccn2)sc2ccccc12,/,/,/,/,3.0,/
O=c1[nH]c(Nc2nc3ccccc3o2)nc2c1CCCC2,2.91µM*,-100.8*,4.11µM*,3.98µM*,1.6,10µM*
Cc1ccc(C(=O)COC(=O)c2ccc(O)cc2)cc1,3.5%,-11.8,4.9%,?,-0.4,11.2µM*
COc1cccc(NC(=O)c2c(-c3ccccc3)oc3ccc(OC)cc23)c1,/,/,/,/,-6.8,/
CCCc1cc(=O)oc2c3c(cc(OCC(=O)N[C@@H](C)C(=O)O)c12)OC(C)(C)CC3,1.8%,7.7,4.1%,7.9%,-6.2,-6.0%
Cc1ccc(S(=O)(=O)N2CCCC2c2nc3ccccc3[nH]2)cc1C (stereo not drawn),/,/,/,/,8.4,/
OCCN(CCO)c1ccc(/C=C/c2ccnc3ccccc23)cc1,8.91µM*,/,14.1µM*,/,/,/
CCCc1cc(=O)oc2c3c(cc(OCC(=O)NCCN4CCOCC4)c12)OC(C)(C)CC3,?,?,?,-2.9%,-3.7,-5.1%
COc1ccc(C(CNC(=O)CCc2nnc(-c3ccsc3)o2)N(C)C)cc1 (stereo not drawn),/,/,/,/,7.2,/
C=CCc1cc(C)ccc1OCCn1ccnc1,-5.8%,8.8,-2.0%,0.0%,?,-7.9%
O=C(Nc1ccccc1)C1CCN(C(=O)CCc2ncc(-c3ccc(Cl)cc3)o2)CC1,/,/,/,/,11.5,/
COC1=CC(=O)C[C@@H](C)[C@]12Oc1c(Cl)c(OC)cc(OC)c1C2=O,?,-2.3,16.8µM*,-27.3%,-10.3,-10.9%
CNC(=O)C1CCN(Cc2cc3ccccc3n2Cc2cccc(C)c2)CC1,18.4µM*,/,16.4µM*,/,-4.9,/
N#CC1=C(SCC(=O)NCc2ccccc2)NC(=O)CC1c1ccco1 (stereo not drawn),?,-19.4,23.1µM*,-6.3%,7.0,-3.2%
CCCCNc1c2c3c(cccc3n(C)c1=O)C(=O)c1ccccc1-2,?,9.5,18.4µM*,?,4.0,-0.4%
CC(C)(C)c1ccc(OCCn2cc(C(=O)C3CCCCC3)c3ccccc32)cc1,/,/,/,/,-2.1,/
CCOC(=O)c1cnc2ccc(OCC)cc2c1N1CCN(c2ccccc2F)CC1,16.4µM*,/,11.6µM*,/,-0.9,/
CC(C)c1ccc(NC(=O)/C=C/c2cc3cc(Cl)ccc3o2)cc1,/,/,/,/,0.3,/
Cc1ccc(NC(=O)c2cc(=O)c3ccc(C)c(C)c3o2)cc1Cl,/,/,/,/,-11.6,/
Cc1cc(-c2nn(-c3ccccc3F)cc2CN2CCN(c3ccccn3)CC2)c(C)s1,13µM*,?,11.6µM*,16.2%,0.2,-0.9%
COc1ccc2cc(CN(C)C(=O)CNC(=O)c3ccccc3Cl)ccc2c1,/,/,/,/,3.3,/
CCOc1ccc(-c2cccc(NS(=O)(=O)c3c(C)cc(C)cc3C)c2)nn1,?,/,23.1µM*,/,2.2,/
CC(C)CNC(=O)C(Cc1ccccc1)NC(=O)C(c1ccccc1)c1ccccc1 (stereo not drawn),/,/,/,/,3.8,/
